Experimental data as given in PubChem BioAssay (NCI).
This is part of a sample that, as a whole, favours compounds with a hit. Of some 83,000 tested, about 20% had one in any assay.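 Activity criterion: percent growth below 10, measured after cells in 96-well plates were exposed to a single compound concentration for 48 hours.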 Calls of active or inactive are those of the source.

What was measured:
Assay in all cases: NCI-60 one-dose screen, 48 h (100 = growth as untreated, 0 = no growth, -100 = all killed)
Conditions in all cases: 10 µM
SK-MEL-2 melanoma = tested on: SK-MEL-2 melanoma
EKVX NSCLC = tested on: EKVX NSCLC
SN12C renal = tested on: SN12C renal
UO-31 renal = tested on: UO-31 renal
ACHN renal = tested on: ACHN renal
CAKI-1 renal = tested on: CAKI-1 renal
A498 renal = tested on: A498 renal
CCRF-CEM leukemia = tested on: CCRF-CEM leukemia
MOLT-4 leukemia = tested on: MOLT-4 leukemia

Measured: growth

CCn1c(SC/C(=N/O)c2ccccc2)nnc1-c1ccccc1
inactive: SK-MEL-2 melanoma 108% | EKVX NSCLC 90.6% | SN12C renal 88.6% | UO-31 renal 91.5% | ACHN renal 105% | CAKI-1 renal 89% | A498 renal 69.3% | CCRF-CEM leukemia 88.9% | MOLT-4 leukemia 94.8%

Cc1cc(Cl)ccc1Nc1nc(C(F)(F)F)ccc1C(=O)N/N=C/c1c(Cl)cccc1Cl
active: SK-MEL-2 melanoma -17.4% | EKVX NSCLC 0.628% | SN12C renal 6.51% | UO-31 renal 4.21% | ACHN renal -8.52% | CAKI-1 renal -22.7% | A498 renal -60.8% | CCRF-CEM leukemia -18% | MOLT-4 leukemia -16.8%

COc1cc2cc(Oc3ccc(NC(=O)c4cccc(C(F)(F)F)c4)cc3)c(C)nc2cc1OC
inactive: SK-MEL-2 melanoma 38.8% | EKVX NSCLC 18.6% | SN12C renal 36.9% | UO-31 renal 22.8% | ACHN renal 33.9% | CAKI-1 renal 13.3% | CCRF-CEM leukemia 25.9% | MOLT-4 leukemia 28.4%
active: A498 renal 0.391%

CN(C)c1ccc(/C=N/NC(=O)c2ccccc2Nc2cccc(C(F)(F)F)c2)cc1
active: A498 renal 1.42%
inactive: SK-MEL-2 melanoma 62.3% | EKVX NSCLC 82.2% | SN12C renal 87.6% | UO-31 renal 77.2% | ACHN renal 97.4% | CAKI-1 renal 77.7% | CCRF-CEM leukemia 53.4% | MOLT-4 leukemia 76.7%

C[n+]1c2ccccc2nc2ccccc21
active: SK-MEL-2 melanoma -24.2% | SN12C renal -27.8% | CCRF-CEM leukemia -0.566%
inactive: EKVX NSCLC 54.9% | UO-31 renal 42.4% | ACHN renal 13.6% | CAKI-1 renal 15.3% | A498 renal 60% | MOLT-4 leukemia 24.9%

CS(=O)(=O)c1nccc(-c2c(-c3cccc(OCc4ccccc4)c3)nc3sccn23)n1
inactive: SK-MEL-2 melanoma 103% | EKVX NSCLC 92.5% | SN12C renal 76.2% | ACHN renal 95.9% | CAKI-1 renal 44.2% | A498 renal 72.5% | CCRF-CEM leukemia 52.5% | MOLT-4 leukemia 26.5%
active: UO-31 renal 3.7%

COc1cccc(C2C(C#N)=C(N)Oc3cc(N)ccc32)c1 (stereo unspecified)
inactive: SK-MEL-2 melanoma 24.5% | EKVX NSCLC 55.7% | SN12C renal 36.3% | UO-31 renal 49.7% | ACHN renal 55.4% | CAKI-1 renal 31.9% | CCRF-CEM leukemia 11.4% | MOLT-4 leukemia 28.9%
active: A498 renal 1.48%

CC(C)N(CCOc1cccc(-c2nc3sccn3c2-c2ccnc(S(C)(=O)=O)n2)c1)C(C)C
inactive: SK-MEL-2 melanoma 109% | EKVX NSCLC 101% | SN12C renal 83.9% | UO-31 renal 89.8% | ACHN renal 93.7% | CAKI-1 renal 93.3% | A498 renal 53.2% | CCRF-CEM leukemia 81% | MOLT-4 leukemia 84.3%

COc1cc(C2C(C#N)=C(N)Oc3cc(O)ccc32)cc(OC)c1OC (stereo unspecified)
inactive: SK-MEL-2 melanoma 23.4% | EKVX NSCLC 55.3% | SN12C renal 35.9% | UO-31 renal 43% | ACHN renal 51.8% | CAKI-1 renal 30.7%
active: A498 renal -5.59% | CCRF-CEM leukemia 8.88% | MOLT-4 leukemia 6.05%

COc1cc2cc(Oc3ccc(NC(=O)Nc4ccc(C(F)(F)F)cc4)cc3)c(C)nc2cc1OC
inactive: SK-MEL-2 melanoma 76.7% | EKVX NSCLC 75.7% | SN12C renal 72.2% | UO-31 renal 87.6% | ACHN renal 56.1% | CAKI-1 renal 70.4% | A498 renal 90.5% | CCRF-CEM leukemia 68.5% | MOLT-4 leukemia 61.9%

CS(=O)(=O)c1nccc(-c2c(-c3cccc(OCc4ccc(F)cc4)c3)nc3sccn23)n1
active: UO-31 renal -24.1%
inactive: SK-MEL-2 melanoma 96% | EKVX NSCLC 97.2% | SN12C renal 77.7% | ACHN renal 94.9% | CAKI-1 renal 34.4% | A498 renal 77.3% | CCRF-CEM leukemia 50% | MOLT-4 leukemia 24.2%

COc1ccc(C2CC(c3cc(OC)c(OC)c(OC)c3)=NN2)cc1 (stereo unspecified)
inactive: SK-MEL-2 melanoma 87.6% | EKVX NSCLC 91.2% | SN12C renal 94.5% | UO-31 renal 62.7% | ACHN renal 99% | CAKI-1 renal 69% | A498 renal 87.4% | CCRF-CEM leukemia 57.3% | MOLT-4 leukemia 73.4%

NC1=NC(c2ccccc2)C2=C(N1)/C(=C/c1ccccc1)CCC2 (stereo unspecified)
inactive: SK-MEL-2 melanoma 87.1% | EKVX NSCLC 95% | SN12C renal 91.6% | UO-31 renal 70.5% | ACHN renal 108% | CAKI-1 renal 93.8% | A498 renal 75% | CCRF-CEM leukemia 91% | MOLT-4 leukemia 77.8%

O=C(N/N=C/c1c(Cl)cccc1Cl)c1ccccc1Nc1cccc(C(F)(F)F)c1
active: A498 renal -5.76%
inactive: SK-MEL-2 melanoma 71.4% | EKVX NSCLC 89.8% | SN12C renal 92.6% | UO-31 renal 93.7% | ACHN renal 102% | CAKI-1 renal 95.5% | CCRF-CEM leukemia 73.1% | MOLT-4 leukemia 77.9%

COc1cc2cc(Oc3ccc(NC(=O)Nc4cccc(C(F)(F)F)c4)cc3)c(C)nc2cc1OC
active: SK-MEL-2 melanoma -35.8% | CAKI-1 renal 9.13% | CCRF-CEM leukemia 6.41% | MOLT-4 leukemia 0.812%
inactive: EKVX NSCLC 15.4% | SN12C renal 17.2% | UO-31 renal 11.3% | ACHN renal 11.2% | A498 renal 21.7%

CS(=O)(=O)c1nccc(-c2c(-c3cccc(O)c3)nc3sccn23)n1
inactive: SK-MEL-2 melanoma 107% | EKVX NSCLC 88.7% | SN12C renal 91% | UO-31 renal 66.5% | ACHN renal 86.2% | CAKI-1 renal 95.5% | A498 renal 70.5% | CCRF-CEM leukemia 90% | MOLT-4 leukemia 93%

COc1ccc(/C=C2\CCCC3=C2NC(N)=NC3c2ccc(OC)c(OC)c2)cc1OC (stereo unspecified)
inactive: SK-MEL-2 melanoma 56.8% | EKVX NSCLC 82.7% | SN12C renal 57.4% | UO-31 renal 63% | ACHN renal 27.3% | CAKI-1 renal 55.9% | A498 renal 91.3% | CCRF-CEM leukemia 15.3% | MOLT-4 leukemia 53.1%

Clc1ccc(/C=C2\CCCC3C2=Nc2ccccc2NC3c2ccc(Cl)cc2)cc1 (stereo unspecified)
inactive: SK-MEL-2 melanoma 92.1% | EKVX NSCLC 89.3% | SN12C renal 85.3% | UO-31 renal 70.7% | ACHN renal 97.3% | CAKI-1 renal 91.3% | A498 renal 67.2% | CCRF-CEM leukemia 75.9% | MOLT-4 leukemia 65.8%

COc1cc2cc(Oc3ccc(NC(=O)c4ccccc4)cc3)c(C)nc2cc1OC
inactive: SK-MEL-2 melanoma 59.5% | EKVX NSCLC 89.8% | SN12C renal 81% | UO-31 renal 81.4% | ACHN renal 80.8% | CAKI-1 renal 85.3% | A498 renal 89% | CCRF-CEM leukemia 101% | MOLT-4 leukemia 89.9%

c1ccc(/C(=N\Nc2ccc3ccccc3n2)c2ccccn2)cc1
inactive: EKVX NSCLC 15.1% | SN12C renal 18.5% | UO-31 renal 13.7%
active: SK-MEL-2 melanoma -9.63% | ACHN renal 0.2% | CAKI-1 renal -2.91% | A498 renal -47.3% | CCRF-CEM leukemia -39% | MOLT-4 leukemia -21.8%

CS(=O)(=O)c1nccc(-c2c(-c3cccc(OCCc4ccccc4)c3)nc3sccn23)n1
inactive: SK-MEL-2 melanoma 107% | EKVX NSCLC 98.6% | SN12C renal 95.5% | UO-31 renal 71.5% | ACHN renal 101% | CAKI-1 renal 85.7% | A498 renal 91.7% | CCRF-CEM leukemia 91.3% | MOLT-4 leukemia 84.5%

COc1nc2c(c(=O)n1C)CN(c1ccccc1)C(=O)C(C)N2 (stereo unspecified)
inactive: SK-MEL-2 melanoma 90.8% | EKVX NSCLC 96.4% | SN12C renal 92% | UO-31 renal 78.7% | ACHN renal 93.9% | CAKI-1 renal 100% | A498 renal 115% | CCRF-CEM leukemia 97.2% | MOLT-4 leukemia 93.7%

COc1ccc(N(C)c2ncnc3occ(C)c23)cc1
active: SK-MEL-2 melanoma -4.77% | CAKI-1 renal -6.13% | CCRF-CEM leukemia -20.9% | MOLT-4 leukemia -1.42%
inactive: EKVX NSCLC 42.1% | SN12C renal 34% | UO-31 renal 26.5% | ACHN renal 29% | A498 renal 68.7%

Clc1nc2ccc(Br)cc2cc1-c1nc2ccccc2[nH]1
active: ACHN renal 2.34%
inactive: SK-MEL-2 melanoma 120% | EKVX NSCLC 50.3% | SN12C renal 15.2% | UO-31 renal 79.7% | CAKI-1 renal 84.2% | A498 renal 39.9% | CCRF-CEM leukemia 72.9% | MOLT-4 leukemia 47.2%

COc1ccccc1/C=N\N/C(N)=N\N=C\c1ccccc1OC
active: CAKI-1 renal -7% | A498 renal -66.5% | CCRF-CEM leukemia -19.6% | MOLT-4 leukemia 4.77%
inactive: SK-MEL-2 melanoma 21.4% | EKVX NSCLC 26.1% | SN12C renal 18.4% | UO-31 renal 14.1% | ACHN renal 20.5%

COc1cc2cc(Oc3ccc(NC(=O)c4cc(C(F)(F)F)cc(C(F)(F)F)c4)cc3)c(C)nc2cc1OC
inactive: SK-MEL-2 melanoma 64.6% | EKVX NSCLC 30.4% | SN12C renal 30.8% | UO-31 renal 30.9% | ACHN renal 32.3% | CAKI-1 renal 30.2% | A498 renal 40.5% | CCRF-CEM leukemia 33.7% | MOLT-4 leukemia 39.4%

COc1ccc(-c2onc(N)c2-c2cc(OC)c3c(c2)OCO3)cc1
inactive: SK-MEL-2 melanoma 13.6% | EKVX NSCLC 62% | SN12C renal 25.9% | UO-31 renal 55.2% | ACHN renal 43.8% | CAKI-1 renal 34% | A498 renal 12% | CCRF-CEM leukemia 14.5% | MOLT-4 leukemia 13.7%

CC1=NN(C(=O)c2nn(-c3ccc(Cl)cc3)cc2O)C(=O)C1
inactive: SK-MEL-2 melanoma 60.3% | EKVX NSCLC 65.2% | SN12C renal 49.5% | UO-31 renal 34.2% | ACHN renal 42% | CAKI-1 renal 114% | A498 renal 90.1% | CCRF-CEM leukemia 13.5% | MOLT-4 leukemia 24.8%

O=C1CC(=O)N(C(=O)c2nn(-c3ccc(Cl)cc3)cc2O)N1
active: CAKI-1 renal -7.19% | CCRF-CEM leukemia 5.93%
inactive: SK-MEL-2 melanoma 53% | EKVX NSCLC 29.6% | SN12C renal 45.1% | UO-31 renal 25.6% | ACHN renal 38.3% | A498 renal 113% | MOLT-4 leukemia 16.6%
